From PubChem BioAssay AID1347421 (Sanford-Burnham Center for Chemical Genomics, 2020)
The full ranking holds about 1,500 compounds; the median of “activity” is about 2, and the lowest 2% start at about -18. Many of the other results were omitted from the sample, so the lowest values are more common in it than they were. Activity calls are given as the source filed them.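 Rule for the calls: active = inhibition of at least 40% at 10 µM; inconclusive = no clear call, values can overlap the other calls; inactive = the rest.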

target: Sulfhydryl oxidase 1 (Homo sapiens) (UniProt O00391); assay: QSOX1 enzyme inhibitors, confirmation, biochemical, ROS-Glo luminescence, single concentration (AID 1347421); settings: recombinant hQSOX1, RNase A substrate, ROS-Glo H2O2 luminescence; at 10 µM;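 note: 0% = DMSO wells with enzyme and 100% = wells lacking QSOX1 enzyme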
Sequence (O00391 whole entry, looked up): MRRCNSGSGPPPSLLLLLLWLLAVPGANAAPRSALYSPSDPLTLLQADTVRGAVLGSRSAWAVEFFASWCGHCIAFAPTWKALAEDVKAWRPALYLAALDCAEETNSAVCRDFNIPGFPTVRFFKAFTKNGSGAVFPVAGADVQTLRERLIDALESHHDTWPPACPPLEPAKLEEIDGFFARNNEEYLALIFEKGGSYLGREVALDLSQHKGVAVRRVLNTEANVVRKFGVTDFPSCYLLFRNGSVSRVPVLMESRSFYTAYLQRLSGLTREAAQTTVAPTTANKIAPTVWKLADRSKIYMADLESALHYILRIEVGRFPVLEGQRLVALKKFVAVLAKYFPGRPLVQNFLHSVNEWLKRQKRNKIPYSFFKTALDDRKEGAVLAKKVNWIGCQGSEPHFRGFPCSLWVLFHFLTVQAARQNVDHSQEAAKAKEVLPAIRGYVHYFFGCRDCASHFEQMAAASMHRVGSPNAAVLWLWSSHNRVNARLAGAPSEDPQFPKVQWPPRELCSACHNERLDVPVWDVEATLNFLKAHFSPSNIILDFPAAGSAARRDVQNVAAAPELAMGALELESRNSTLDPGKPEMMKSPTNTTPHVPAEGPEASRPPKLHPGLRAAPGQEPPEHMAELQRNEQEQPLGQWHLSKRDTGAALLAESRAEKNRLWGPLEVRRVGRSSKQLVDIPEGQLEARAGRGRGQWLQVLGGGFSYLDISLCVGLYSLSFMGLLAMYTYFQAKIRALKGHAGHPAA

Row | Compound | activity
1 | Cc1cc(S(=O)(=O)n2ccnc2)c(C)c(C)c1C | -0.1% (inactive)
2 | COc1ccc2oc3nc(=O)c4ccccc4c-3cc2c1 | -123% (inactive)
3 | O=C(c1cc(S(=O)(=O)N2CCOCC2)c(Cl)cc1Cl)N1CCSCC1 | -18.4% (inactive)
4 | Cc1occc1C(=O)Nc1ccc([N+](=O)[O-])cn1 | 17.1%
5 | NC(=O)C1(N2CCCCC2)CCN(C(=O)C2CCC(=O)N(C3CCCC3)C2)CC1 (stereo unspecified) | 5.6%
6 | COc1ccc(S(=O)(=O)N2CCCC(C(=O)NC3CC3)C2)cc1OC (stereo unspecified) | -18.9% (inactive)
7 | COCCCNc1nc2nonc2nc1N(C)CCN1CCOCC1 | -1.4% (inactive)
8 | Cc1ccccc1C(=O)Nc1c(Cl)ccc2nsnc12 | 0.9%
9 | COc1ccc(C2CC(=O)c3cn[nH]c3C2)cc1 (stereo unspecified) | -17.7% (inactive)
10 | CC(=O)Nc1cccc(C(=O)N2CCN(c3ccccc3)CC2)c1 | 5.9%
11 | COc1ccccc1Oc1ncccc1CNCC1CCOC1 (stereo unspecified) | 2.6%
12 | CC(C)Oc1cccc(C(=O)Nc2ncn[nH]2)c1 | -3.3% (inactive)
13 | CCN(CC)C(=O)NCc1ccccn1 | -15.1% (inactive)
14 | COC(=O)c1ccc(CNC(=O)CC2C(=O)NCCN2Cc2cccs2)cc1 (stereo unspecified) | 2.8%
15 | Cc1noc(C)c1CC(=O)N1CCCC(CCC(=O)N(C)CCc2ccccn2)C1 (stereo unspecified) | 5.3%
16 | O=C(CSc1nnc(-c2ccco2)o1)Nc1ccc(Br)cc1 | 2.3%
17 | CS(=O)(=O)c1ncc(CO)n1Cc1ccccc1 | -4.5% (inactive)
18 | CCOC(=O)c1cccc(CSc2n[nH]c(N)n2)c1 | -1.9% (inactive)
19 | CN(CCc1ccccn1)[C@@H]1CCN(Cc2ccc(C#CCO)s2)C[C@H]1O | 4.2%

Row | Compound | activity
20 | FC(F)(F)c1cc(-c2ccco2)nc(NCc2cccs2)n1 | -4.8% (inactive)
21 | CSc1ncc(CN2CCCC(CO)(CCOc3ccccc3)C2)cn1 (stereo unspecified) | 10.5%
22 | Fc1ccccc1-c1noc2c1CN(Cc1ccc3c(c1)OCCO3)CC2 | -4.5% (inactive)
23 | CCN(CC)CC(=O)N1CCOC(Cc2ccccc2Cl)C1 (stereo unspecified) | 2.5%
24 | COc1cccc(CNCc2ccc(F)cc2)c1 | -17.7% (inactive)
25 | COC(=O)c1ccc(-c2noc(CN(C)CC3Cc4ccccc4O3)n2)cc1 (stereo unspecified) | 5.4%
26 | CCS(=O)(=O)c1ncc(CN(C)CC(O)c2ccccc2)n1Cc1ccccc1 (stereo unspecified) | 6.9%
27 | CCOC(=O)c1nc(-c2ccc(F)cc2)no1 | -21.6% (inactive)
28 | CCN(CC)S(=O)(=O)Cc1ccccc1Cl | -19.9% (inactive)
29 | Cc1ccc(NC(=O)CN2CCc3ccccc3C2)cc1 | -21.7% (inactive)
30 | C=CCC1(CC=C)CCCN1C(=O)c1cn(CC2COc3ccccc3O2)nn1 (stereo unspecified) | -0.3% (inactive)
31 | COc1cccc(-c2n[nH]c3c2CN(CCc2ccccc2)CC3)c1 | 5.1%
32 | O=C(NCc1ccc2c(c1)OCO2)C1CCC(=O)N(CCc2cccc(F)c2)C1 (stereo unspecified) | -2% (inactive)
33 | CCCn1c(=O)c2c(nc3n2CCN3Cc2ccco2)n(C)c1=O | -9.9% (inactive)
34 | FC(F)(F)c1cc(-c2ccco2)nc(N2CCCCC2)n1 | -20.8% (inactive)
35 | CN1CCCCCC1C(=O)NCc1cccnc1N1CCN(c2ccccn2)CC1 (stereo unspecified) | -5.2% (inactive)
36 | Cc1cc(Br)c(S(=O)(=O)NCc2ccncc2)cc1C | 3.4%
37 | COC(=O)CCCNC(=O)C1CCC(=O)N(Cc2ccccc2OC)C1 (stereo unspecified) | 1.6%
38 | COc1ccccc1/C=C/CN1CCNC(=O)C1CC(=O)NCCOc1cccnc1 (stereo unspecified) | -2% (inactive)

Row | Compound | activity
39 | COc1ccc(-c2noc(CN3CCC(C)CC3)n2)cc1OC | -16% (inactive)
40 | CN(CCc1ccccn1)C(=O)CCC1CCCN(C(=O)Cc2cccnc2)C1 (stereo unspecified) | 4.4%
41 | CN(C)S(=O)(=O)c1cccc(S(C)(=O)=O)c1 | 8.2%
42 | Cc1cccc(N2CCN(CC(=O)Nc3ccc(S(N)(=O)=O)cc3)CC2)c1C | -11.2% (inactive)
43 | CC(C)(CO)NC(=O)CC(c1ccccc1)c1ccc(Cl)cc1 (stereo unspecified) | 0.5%
44 | COc1cc(C)nc(NC(=O)Nc2cccc(Cl)c2)n1 | -2.3% (inactive)
45 | O=C(c1ccc(-c2ccccc2)cc1)C1CCCN(C(=O)CN2C(=O)CSC2=O)C1 (stereo unspecified) | 5.7%
46 | COc1cccc(NC(=O)CCC2CCN(C(=O)CCc3cnccn3)CC2)c1 | -0.4% (inactive)
47 | O=C(CC1C(=O)NCCN1Cc1cccnc1)NCCCn1ccc2ccccc21 (stereo unspecified) | 3.3%
48 | CN(C)S(=O)(=O)c1ccc(CCC(=O)N2CCOCC2)cc1 | 1.9%
49 | Cn1ccnc1C1CCCCN1Cc1c(C(=O)N2CCCCCCC2)nc2sccn12 (stereo unspecified) | 10.8%
50 | CCN(CC)C(=O)NCc1ccc2c(c1)OCO2 | -18.4% (inactive)
51 | O=C(Nc1ccccc1C(=O)NC1CC1)c1ccccc1Cl | 11.7%
52 | CC(C)NC(=O)C1CCN(C2CCN(C3CCSCC3)CC2)CC1 | 0.2%
53 | COc1ccc(OC2CCN(C(=O)C3CC3)CC2)c(C(=O)NCCCN2CCOCC2)c1 | 2%
54 | COc1ccc(CNCCCSC)cc1OCC(O)CN(C)C(C)C (stereo unspecified) | 3.5%
55 | COc1ccccc1C(=O)C1CCCN(Cc2ccc(OCCO)cc2)C1 (stereo unspecified) | 1.5%
56 | COCCN1CCCC(O)(CN2CCCCCC2)C1=O (stereo unspecified) | 10.4%
